Source: PubChem BioAssay (NCATS)
Results filed as inconclusive are left out. Active and inactive are the calls of the source. Calls follow the shape of the dose curve; as a rule, active = well fitted inhibition curve with a large enough effect; inconclusive = small, poorly fitted or top-dose-only effect; inactive = flat fitted curve, though single readings scatter.

Legend:
[1] = qHTS profiling for inhibitors of Plasmodium falciparum proliferation (AID 504749);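 as to activity, negative = inhibition: 0% = DMSO vehicle and full inhibition = artemisinin control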; as to all read-outs here: nearly all actives have a fitted effect of over 60% in size; conditions: P. falciparum in erythrocytes, SYBR Green DNA, 72 h; for activity, negative = inhibition: at 28.7 µM (top of the series)
Method in brief: (§1)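 P. falciparum-infected erythrocytes (0.3% parasitemia, 2.5% hematocrit) incubated with compound 72 h at 37 C, 5% CO2. Parasite DNA detected by SYBR Green after lysis, overnight at room temperature; normalised to 0.29 uM artemisinin and DMSO.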

3D7 = experiment: as above; conditions: P. falciparum in erythrocytes, SYBR Green DNA, 72 h; series mostly up to 28.7 µM
Method in brief: as §1

7G8 = experiment: as above; conditions: P. falciparum in erythrocytes, SYBR Green DNA, 72 h; series mostly up to 28.7 µM
Method in brief: as §1
Potency is read from the fitted curve at half-maximal effect.

**Q.** With `NC(=O)n1c(O)c(C(=O)c2cccs2)c2cc(Cl)ccc21` as the compound, how does the activity, negative = inhibition ([1]; parasite line A) read?
**A.** 5.54% (inactive)

**Q.** What about the activity, negative = inhibition ([1]; parasite line B) of the same compound?
**A.** -6.01% (inactive)

**Q.** And the Potency (3D7)?
**A.** inactive

**Q.** Which activity, negative = inhibition ([1]; parasite line A) does the source give for `CC(=O)NCCCCCC(=O)O` here?
**A.** 7.94% (inactive)

**Q.** What about the activity, negative = inhibition ([1]; parasite line B) of the same compound?
**A.** 13.3% (inactive)

**Q.** And the Potency (3D7)?
**A.** inactive

**Q.** And the Potency (7G8)?
**A.** inactive

**Q.** For `CN(C)CCC[C@@]1(c2ccc(F)cc2)OCc2cc(C#N)ccc21`, which activity, negative = inhibition ([1]; parasite line A) is on record?
**A.** 3.06% (inactive)

**Q.** What about the activity, negative = inhibition ([1]; parasite line B) of the same compound?
**A.** 6.35% (inactive)

**Q.** And the Potency (3D7)?
**A.** inactive

**Q.** And the Potency (7G8)?
**A.** inactive

**Q.** What does the source list for `CC(=O)Nc1ncc([N+](=O)[O-])s1`?
**A.** activity, negative = inhibition ([1]; parasite line A): 11.2% (inactive); activity, negative = inhibition ([1]; parasite line B): 9.19% (inactive); Potency (3D7): inactive; Potency (7G8): inactive

**Q.** What does the source list for `CCOC(=O)C(C#N)=C(c1ccccc1)c1ccccc1`?
**A.** activity, negative = inhibition ([1]; parasite line A): 12.2% (inactive); activity, negative = inhibition ([1]; parasite line B): -2.15% (inactive); Potency (3D7): inactive

**Q.** Which activity, negative = inhibition ([1]; parasite line A) does the source give for `Cc1cc(-c2ccccc2)nnc1NCCN1CCOCC1` here?
**A.** 6.44% (inactive)

**Q.** What about the activity, negative = inhibition ([1]; parasite line B) of the same compound?
**A.** 8.72% (inactive)

**Q.** And the Potency (3D7)?
**A.** inactive

**Q.** What does the source list for `CN1CCN(C2=Nc3cc(F)ccc3Cc3ccccc32)CC1`?
**A.** activity, negative = inhibition ([1]; parasite line A): -5.08% (inactive); activity, negative = inhibition ([1]; parasite line B): -0.186% (inactive); Potency (3D7): inactive; Potency (7G8): 12.6 µM (active)

**Q.** With `NC(N)=NN=C(/C=C/c1ccc([N+](=O)[O-])o1)/C=C/c1ccc([N+](=O)[O-])o1` as the compound, how does the Potency ([1]; parasite line A) read?
**A.** 7.08 µM (active)

**Q.** And the Potency ([1]; parasite line B)?
**A.** 10 µM (active)

**Q.** And the Potency (3D7)?
**A.** 2.24 µM (active)

**Q.** What about the Potency (7G8) of the same compound?
**A.** 2.24 µM (active)

**Q.** Which activity, negative = inhibition ([1]; parasite line A) does the source give for `Cc1ccc(S(=O)(=O)NC(=O)NC2CCCC2)cc1` here?
**A.** 11.1% (inactive)

**Q.** What about the activity, negative = inhibition ([1]; parasite line B) of the same compound?
**A.** 9.92% (inactive)

**Q.** What about the Potency (3D7) of the same compound?
**A.** inactive

**Q.** What about the Potency (7G8) of the same compound?
**A.** inactive

**Q.** With `CCN1/C(=C/C=C/c2sc3ccccc3[n+]2CC)Sc2ccccc21` as the compound, how does the Potency ([1]; parasite line A) read?
**A.** 0.0891 µM (active)

**Q.** And the Potency ([1]; parasite line B)?
**A.** 0.178 µM (active)

**Q.** What about the Potency (3D7) of the same compound?
**A.** 0.141 µM (active)

**Q.** What about the Potency (7G8) of the same compound?
**A.** 0.0794 µM (active)

**Q.** What does the source list for `Cc1ncc(CO)c(C=O)c1O`?
**A.** activity, negative = inhibition ([1]; parasite line A): 0.609% (inactive); activity, negative = inhibition ([1]; parasite line B): 9.9% (inactive); Potency (3D7): inactive; Potency (7G8): inactive

**Q.** What does the source list for `COP(=O)(OC)OC(c1ccc(Cl)cc1)P(=O)(OC)OC` (configuration not stated)?
**A.** activity, negative = inhibition ([1]; parasite line A): 10.6% (inactive); activity, negative = inhibition ([1]; parasite line B): -3.59% (inactive); Potency (3D7): inactive; Potency (7G8): inactive

**Q.** Which activity, negative = inhibition ([1]; parasite line A) does the source give for `COc1ccc(CCN(C)CCCN2CCc3cc(OC)c(OC)cc3CC2=O)cc1OC` here?
**A.** -14.9% (inactive)

**Q.** And the activity, negative = inhibition ([1]; parasite line B)?
**A.** -7.04% (inactive)

**Q.** What about the Potency (3D7) of the same compound?
**A.** inactive

**Q.** What does the source list for `O=C(NCCc1c[nH]c2ccccc12)c1cccnc1`?
**A.** activity, negative = inhibition ([1]; parasite line A): 0.138% (inactive); activity, negative = inhibition ([1]; parasite line B): 13.6% (inactive); Potency (3D7): inactive; Potency (7G8): inactive

**Q.** With `COc1cc(C(=O)N2CCCCCCC2)cc(OC)c1OC` as the compound, how does the activity, negative = inhibition ([1]; parasite line A) read?
**A.** 22.3% (inactive)

**Q.** What about the activity, negative = inhibition ([1]; parasite line B) of the same compound?
**A.** 22.7% (inactive)

**Q.** And the Potency (3D7)?
**A.** inactive

**Q.** What about the Potency (7G8) of the same compound?
**A.** inactive

**Q.** For `N=C(N)N1CCc2ccccc2C1`, which activity, negative = inhibition ([1]; parasite line A) is on record?
**A.** 15.6% (inactive)

**Q.** And the activity, negative = inhibition ([1]; parasite line B)?
**A.** 0.433% (inactive)

**Q.** What about the Potency (3D7) of the same compound?
**A.** inactive

**Q.** What about the Potency (7G8) of the same compound?
**A.** inactive

**Q.** For `FC1(F)C(F)(F)C(F)(F)C2(F)C(F)(F)C(F)(F)C(F)(F)C(F)(F)C2(F)C1(F)F` (configuration not stated), which activity, negative = inhibition ([1]; parasite line A) is on record?
**A.** 5.48% (inactive)

**Q.** What about the activity, negative = inhibition ([1]; parasite line B) of the same compound?
**A.** 12.9% (inactive)

**Q.** What about the Potency (3D7) of the same compound?
**A.** inactive

**Q.** What about the Potency (7G8) of the same compound?
**A.** inactive

**Q.** For `CCCCNC(=O)NS(=O)(=O)c1ccc(N)cc1`, which activity, negative = inhibition ([1]; parasite line A) is on record?
**A.** 5.61% (inactive)

**Q.** And the activity, negative = inhibition ([1]; parasite line B)?
**A.** 12.3% (inactive)

**Q.** What about the Potency (3D7) of the same compound?
**A.** inactive

**Q.** What about the Potency (7G8) of the same compound?
**A.** inactive

**Q.** What does the source list for `CCCCCCCC/C=C\CCCCCCCCN`?
**A.** activity, negative = inhibition ([1]; parasite line A): 9.32% (inactive); activity, negative = inhibition ([1]; parasite line B): 3.75% (inactive); Potency (3D7): inactive; Potency (7G8): inactive

**Q.** With `CC(C)NCC(O)c1ccc2ccccc2c1` (configuration not stated) as the compound, how does the Potency ([1]; parasite line A) read?
**A.** 11.2 µM (active)

**Q.** And the Potency ([1]; parasite line B)?
**A.** 4.47 µM (active)

**Q.** And the Potency (3D7)?
**A.** 11.2 µM (active)

**Q.** And the Potency (7G8)?
**A.** 1.41 µM (active)

**Q.** Which results are given for `O=C(O)C(Cc1cc(I)c(O)c(I)c1)c1ccccc1` (configuration not stated)?
**A.** activity, negative = inhibition ([1]; parasite line A): -3.64% (inactive); activity, negative = inhibition ([1]; parasite line B): 7.72% (inactive); Potency (3D7): inactive; Potency (7G8): inactive

**Q.** Which results are given for `CC(C)CCCC(C)N` (configuration not stated)?
**A.** activity, negative = inhibition ([1]; parasite line A): 13% (inactive); activity, negative = inhibition ([1]; parasite line B): -1.67% (inactive); Potency (3D7): inactive; Potency (7G8): inactive

**Q.** Which results are given for `CCN(CC)CCNC(=O)c1cc(Br)c(N)cc1OC`?
**A.** activity, negative = inhibition ([1]; parasite line A): 1.38% (inactive); activity, negative = inhibition ([1]; parasite line B): 3.74% (inactive); Potency (3D7): inactive; Potency (7G8): inactive

**Q.** Which Potency ([1]; parasite line A) does the source give for `CCN(CC)CCNc1ccc(CO)c2sc3ccccc3c(=O)c12` here?
**A.** 1.78 µM (active)

**Q.** And the Potency ([1]; parasite line B)?
**A.** 3.55 µM (active)

**Q.** What about the Potency (3D7) of the same compound?
**A.** 2 µM (active)

**Q.** And the Potency (7G8)?
**A.** 2 µM (active)

**Q.** Which activity, negative = inhibition ([1]; parasite line A) does the source give for `CN1CCN(CCC(=O)N2c3ccccc3Sc3ccc(C(F)(F)F)cc32)CC1` here?
**A.** 8.92% (inactive)

**Q.** And the activity, negative = inhibition ([1]; parasite line B)?
**A.** -2.7% (inactive)

**Q.** And the Potency (3D7)?
**A.** inactive

**Q.** And the Potency (7G8)?
**A.** 10 µM (active)

**Q.** Which results are given for `Oc1ccccc1C=NCc1ccccc1`?
**A.** activity, negative = inhibition ([1]; parasite line A): 2.18% (inactive); activity, negative = inhibition ([1]; parasite line B): -16.9% (inactive); Potency (3D7): inactive; Potency (7G8): inactive

**Q.** With `OC[C@H]1O[C@@H]2O[C@H]3[C@H](O)[C@@H](O)[C@@H](O[C@H]4[C@H](O)[C@@H](O)[C@@H](O[C@H]5[C@H](O)[C@@H](O)[C@@H](O[C@H]6[C@H](O)[C@@H](O)[C@@H](O[C@H]7[C@H](O)[C@@H](O)[C@@H](O[C@H]8[C@H](O)[C@@H](O)[C@@H](O[C@H]1[C@H](O)[C@H]2O)O[C@@H]8CO)O[C@@H]7CO)O[C@@H]6CO)O[C@@H]5CO)O[C@@H]4CO)O[C@@H]3CO` as the compound, how does the activity, negative = inhibition ([1]; parasite line A) read?
**A.** 8.7% (inactive)

**Q.** What about the activity, negative = inhibition ([1]; parasite line B) of the same compound?
**A.** 8.53% (inactive)

**Q.** What about the Potency (3D7) of the same compound?
**A.** inactive

**Q.** And the Potency (7G8)?
**A.** inactive

**Q.** For `CCCCN=C(N)N=C(N)N`, which activity, negative = inhibition ([1]; parasite line A) is on record?
**A.** -1.88% (inactive)

**Q.** And the activity, negative = inhibition ([1]; parasite line B)?
**A.** 0.415% (inactive)

**Q.** What about the Potency (3D7) of the same compound?
**A.** inactive

**Q.** What about the Potency (7G8) of the same compound?
**A.** inactive

**Q.** With `CCc1oc2ccccc2c1C(=O)c1cc(Br)c(O)c(Br)c1` as the compound, how does the activity, negative = inhibition ([1]; parasite line A) read?
**A.** -3.41% (inactive)

**Q.** And the activity, negative = inhibition ([1]; parasite line B)?
**A.** -11.9% (inactive)

**Q.** What about the Potency (3D7) of the same compound?
**A.** inactive

**Q.** And the Potency (7G8)?
**A.** inactive
